Measurements: PubChem BioAssay (NCATS)
Records with an inconclusive call do not appear. The source made the active and inactive calls. The call rests on the fitted dose curve; in most records, active means well fitted curve in the direction sought with a large enough effect; inconclusive means small, poorly fitted or top-dose-only effect, or another doubt; inactive means no such curve, though single readings can be large; an effect the other way counts as inactive or inconclusive.

Assays:
[1] = target: Calcium and integrin-binding protein 1 (Homo sapiens) (UniProt Q99828); assay: Primary qHTS for Identification of Calcium Integrin Binding Protein 1 (CIB1) Competitor (AID 1508620);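 further: GST tagged CIB1 binding a fluorescein labelled alphaIIb integrin peptide tracer; top concentration of the series differs between compounds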
Calcium and integrin-binding protein 1 (Homo sapiens), sequence (Q99828 whole entry, looked up): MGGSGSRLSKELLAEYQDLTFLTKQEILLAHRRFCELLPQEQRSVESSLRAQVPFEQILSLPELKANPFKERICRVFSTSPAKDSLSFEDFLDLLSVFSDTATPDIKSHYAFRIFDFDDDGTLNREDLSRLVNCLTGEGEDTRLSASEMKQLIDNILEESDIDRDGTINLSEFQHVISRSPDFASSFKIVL
Summary of the method: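 Fluorescence polarization competition: GST-tagged CIB1 (1 uM final) preincubated with compound 15 min at room temperature, then FITC-labelled alphaIIb peptide (100 nM final) added. After 15 min at room temperature, polarization read at Ex 480/Em 540.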

[2] = Primary qHTS for inhibitors of nuclear receptor binding SET domain protein 2 (NSD2) in an isogenic RCH-ACV NSD2 p.E1099K mutant (9B) (AID 1645876); further: nearly all actives have a fitted effect of over 70% in size
[3] = Primary qHTS for inhibitors of nuclear receptor binding SET domain protein 2 (NSD2) in an RCH-ACV wild type WT cells (2C) (AID 1645877); further: nearly all actives have a fitted effect of over 70% in size

Measured: Potency

CC1=CC(=O)CC(C)(C)C1CCC(C)O[C@@H]1O[C@H](CO)[C@@H](O)[C@H](O)[C@H]1O (some centres undefined)
inactive: all assays above

CC(NC(=O)c1ccccc1N)C(=O)O (centres undefined)
inactive: all assays above

CC(=O)OC1CC(C(C)(C)O)OC2CCC3(C)OC4=C(C(=O)C=C5C(C)C(OC(C)=O)C6(C)C(C)OC546)C(O)C3C12C (centres undefined)
inactive: all assays above

COc1ccc(C2C(C(=O)O)C(C(=O)O)C2c2ccc(OC)cc2O[C@@H]2O[C@H](CO)[C@@H](O)[C@H](O)[C@H]2O)c(O[C@@H]2O[C@H](CO)[C@@H](O)[C@H](O)[C@H]2O)c1 (some centres undefined)
inactive: all assays above

CC1=COC(OC2OC(CO)C(O)C(O)C2O)C2C(CO)CC(OC(=O)/C=C/c3ccc(O)cc3)C12 (centres undefined)
inactive: all assays above

CC(C)c1ccc2c(c1)C(O)CC1C(C)(CO)CCCC21C (centres undefined)
inactive: all assays above

C=C1CC23CC1CCC2C12OC(=O)C(C)(C(O)C(O)C1O)C2C3C(=O)O (centres undefined)
inactive: all assays above

COc1cc(C(CO)C(OC2OC(CO)C(O)C(O)C2O)c2ccc(O)c(OC)c2)ccc1O (centres undefined)
inactive: all assays above

CC1(C)CC[C@]2(C(=O)O)[C@H](O)C[C@]3(C)C(=CCC4[C@@]5(C)CC[C@H](O[C@@H]6OC[C@@H](O)[C@H](O)[C@H]6O)[C@@](C)(C(=O)O)C5CC[C@]43C)[C@@H]2C1 (some centres undefined)
inactive: all assays above

C/C=C/C=C/[C@@H]1O[C@](O)([C@H](CC)C(=O)NC/C=C/C=C(\C)[C@@H](OC)[C@@H](C)[C@@H]2O[C@H](/C=C/C=C/C=C(\C)C(=O)c3c(O)ccn(C)c3=O)[C@H](O)[C@@H]2O)[C@H](O)[C@H](O)C1(C)C
inactive: [1] | [2] inactive [at 9.23 µM] | [3] inactive [at 9.23 µM]

CC(=O)/C=C/C1(O)C(C)CC(O[C@@H]2O[C@H](CO)[C@@H](O)[C@H](O)[C@H]2O)CC1(C)C (some centres undefined)
inactive: all assays above

CC1C(O)C(O)C2C(C(=O)OCCc3ccc(O)cc3)=COC(O[C@@H]3O[C@H](CO)[C@@H](O)[C@H](O)[C@H]3O)C12 (some centres undefined)
inactive: all assays above

CC(C)(OC1OC(CO)C(O)C(O)C1O)C1CCC(O)(CO)C2CC(=O)C(C)(O)C2C1 (centres undefined)
inactive: all assays above
